The text below walks through data of the OligoGym collection.
Also: reference of the scale not given here.

For one test, the target named is C8B. The test can be described thus: pooled miR-30 sensor sort-seq; sequence = guide strand. The settings on record: shRNA.
In the case of TAACTCTCTGAAGGAACTCGTA, the sensor-assay potency score (higher = more potent) was -1.02.
Regarding TTTTAGTATGAGAGAATCGTTT, the sensor-assay potency score (higher = more potent) is -0.743.
Consider TAAAACCAAAACTGAAACCAGA, for which the sensor-assay potency score (higher = more potent) was -0.722.
On the same count and under the same terms, under TTACACACCTTCCTGTCTGTGC stands 0.539; under TTGTTGACTGCATTTGACCCAA, -0.397.
Sequence TTCCTTCTGGAACTCCTCCAGT had a sensor-assay potency score (higher = more potent) of -0.414.
For the sequence TTTATTTTAAACAGCTTGCATG, the sensor-assay potency score (higher = more potent) was -0.469.
On to TAAGAGTATAATCTCCTCTCTC, for which the sensor-assay potency score (higher = more potent) amounted to 0.0444.
In turn, TAATATAGTGTTTGCCTCGATC displayed a sensor-assay potency score (higher = more potent) of -0.751.
Turning to TTTGTCTTGTCTTACGTCTTCC, the sensor-assay potency score (higher = more potent) is -0.213.
For the sequence TAGGGCTTCCTAAACCTCGTGT, the sensor-assay potency score (higher = more potent) stood at 0.733.
In turn, TTCTACAGTTTGCTTCATCTGA showed a sensor-assay potency score (higher = more potent) of -0.199.
With TTGTCAGAGAAGTTGCACGGTT, the sensor-assay potency score (higher = more potent) is -0.544.
As to AACACAGTCTTCGACTTCCTTG, the sensor-assay potency score (higher = more potent) is -0.726.
Take TATTTTAAAACCAAAACTGAAA: the sensor-assay potency score (higher = more potent) was -1.26.
On the same count and under the same terms, with TAGTATGAGAGAATCGTTTGGT the figure was 0.49; with TTGACTTCCGCATGGTCTGTTG, -0.312; with TTGCCCTTGCATGAACTCCAGG, -1.15.
Turning to TTTGCCTACAGACACACCCAGA, the sensor-assay potency score (higher = more potent) was -0.947.
TTTAGTATGAGAGAATCGTTTG came in with a sensor-assay potency score (higher = more potent) of -0.791.

The next test deals with C8orf37. The description is as above. The settings on record: shRNA.
As for TTGCTTTGAGTTGATGAGGTAA, the sensor-assay potency score (higher = more potent) is -0.541.
As to TTATAATACATGATCTTCCTTA, the sensor-assay potency score (higher = more potent) was found to be 0.582.
TTAAATGTTTCTGTTGATCTGA displayed a sensor-assay potency score (higher = more potent) of 0.482.
TTTAACTGCTACAAGTTGGGGA: the sensor-assay potency score (higher = more potent) is 0.583.
In the case of TTGATGAGGTAAGATCAGCTAT, the sensor-assay potency score (higher = more potent) is -0.469.
Still for that read-out and setting: under TTAATTTGTGAAATTCTGGCAT stands 0.766.
For the sequence TACATGATCTTCCTTAGTCCAT, the sensor-assay potency score (higher = more potent) is -0.774.
As to TAATTTGTGAAATTCTGGCATG, the sensor-assay potency score (higher = more potent) was -0.39.
TTCTTCTTTATCAACTTTGCTT returned a sensor-assay potency score (higher = more potent) of -0.238.
Still for that read-out and setting: under TCTTCTTTATCAACTTTGCTTT stands -0.627; under TAAGACTGTCAAGATCATCTTC, 0.587.
As to ATATTGTGCATAACATTGCTTT, the sensor-assay potency score (higher = more potent) is -0.312.

The next test deals with C8orf86. The test is described as above. The settings on record: shRNA.
The sequence TTGAAGAAACCACAGATGCGAG displayed a sensor-assay potency score (higher = more potent) of -0.899.
TAATCAACTCCTCAGCTGGGAG had a sensor-assay potency score (higher = more potent) of -1.02.
The sequence TAATTCAGGAGTTCTGGGCGGG came in with a sensor-assay potency score (higher = more potent) of 0.0945.
For the sequence TTGGCTCTTTGGAACTGCCTGT, the sensor-assay potency score (higher = more potent) was -0.109.
The sequence TTTGAAGAAACCACAGATGCGA registered a sensor-assay potency score (higher = more potent) of 0.17.
Still for that read-out and setting: with TCTTTGTCTCTCTGTTCGCTGC the figure was -0.625.
Consider TTTCCTTCCCTTCTGTCCCAAA, for which the sensor-assay potency score (higher = more potent) was -1.07.
Regarding ATTGCTTCTAATCAACTCCTCA, the sensor-assay potency score (higher = more potent) came out at 0.067.
